This is an account of results in PubChem BioAssay (NCI).

This is part of a sample that, as a whole, favours compounds with a hit. Of some 83,000 tested, about 20% had one in any assay.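 Single-dose data. Exposure time 48 hours. Values below 10 considered active.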 A number with no mark means an inactive call. The source made the active and inactive calls.

Test systems include HCT-15 colon; HT29 colon; SNB-19 CNS; U251 CNS; PC-3 prostate; SK-MEL-5 melanoma; UACC-62 melanoma; LOX IMVI melanoma; SK-MEL-28 melanoma; SK-MEL-2 melanoma; EKVX NSCLC; SN12C renal; UO-31 renal; TK-10 renal; ACHN renal; CAKI-1 renal; A498 renal; CCRF-CEM leukemia; SNB-75 CNS; MOLT-4 leukemia.
Holding throughout (assay): NCI-60 one-dose screen, 48 h (100 = growth as untreated, 0 = no growth, -100 = all killed)
Conditions in all cases: 10 µM unless noted

Turning to `Cc1ccc(C2CC(c3cccc(Nc4ccncc4)c3)=NN2c2cc(Cl)cc(Cl)c2)cc1` (stereo not drawn), the growth is -65.6% (active) with HCT-15 colon; -7.29% (active) in the test with HT29 colon; 84.9% with SNB-19 CNS; -48.8% (active) in the test on U251 CNS; 33.8% with PC-3 prostate; 68.8% in the test on SK-MEL-5 melanoma. Besides, the growth is 99.4% in the test on UACC-62 melanoma; -87.3% (active) with LOX IMVI melanoma; -72.7% (active) in the test with SK-MEL-28 melanoma; 96.4% in the test with SK-MEL-2 melanoma; 77.3% in the test with EKVX NSCLC; 52.4% in the test on SN12C renal. Besides, the growth in the test on UO-31 renal was 51.8%; in the test on TK-10 renal, 72.7%; in the test with ACHN renal, -61.9% (active); in the test on CAKI-1 renal, -38.8% (active); with A498 renal it was 77.6%; with CCRF-CEM leukemia, 7.28% (active).

For `S=c1[nH]cccc1-c1nnc2n1Nc1nc3ccc(Cl)cc3cc1CS2`, the growth with HCT-15 colon is 96.9%; with HT29 colon, 110%; in the test on SNB-75 CNS, 91.4%; in the test on SNB-19 CNS, 96.8%; in the test with U251 CNS it was 105%; in the test on PC-3 prostate, 97.7%. Also, the growth with SK-MEL-5 melanoma is 98%; in the test on UACC-62 melanoma it was 87.3%; in the test with LOX IMVI melanoma, 98%; with SK-MEL-28 melanoma it was 104%; with EKVX NSCLC, 93.1%; in the test with SN12C renal it was 102%. In addition, the growth in the test on UO-31 renal is 79.6%; in the test with ACHN renal, 101%; in the test on CAKI-1 renal it was 81.8%; in the test on A498 renal, 107%; with CCRF-CEM leukemia, 100%; with MOLT-4 leukemia, 92.3%.

As for `CCCCCCCCN1C(=O)/C(=c2\sc3n(c2=O)C2C(NN=3)N(CC)C(=O)N2CC)c2ccccc21` (stereo not drawn), the growth in the test on HCT-15 colon is 93.2%; with HT29 colon, 100%; in the test with SNB-75 CNS, -13% (active); with SNB-19 CNS, 45.7%; with PC-3 prostate it was 81.7%; with SK-MEL-5 melanoma it was 96.9%. Besides, the growth in the test with UACC-62 melanoma was 76.3%; with LOX IMVI melanoma it was 81.9%; in the test with SK-MEL-28 melanoma, 88.3%; in the test with SK-MEL-2 melanoma, 86.8%; with EKVX NSCLC, 73.9%; in the test on SN12C renal, 86.1%. The growth in the test on UO-31 renal was 66.8%; in the test on TK-10 renal it was 110%; in the test with ACHN renal, 73.8%; in the test on CAKI-1 renal it was 49.3%; with A498 renal it was 86.9%; with MOLT-4 leukemia, 101%.

As for `CN1CCN(c2ccc(NC3=C(Cl)C(=O)c4ncccc4C3=O)cc2C#N)CC1`, the growth is 48.2% in the test on HCT-15 colon; 103% with HT29 colon; 81.1% with SNB-75 CNS; 96.8% with SNB-19 CNS; 60.6% in the test on PC-3 prostate; 97.5% with SK-MEL-5 melanoma. The growth with UACC-62 melanoma is 83.4%; in the test with LOX IMVI melanoma, -61.6% (active); in the test on SK-MEL-28 melanoma, -50.9% (active); in the test with SK-MEL-2 melanoma it was 78.8%; with EKVX NSCLC it was 36.4%; with SN12C renal, 25.5%. The growth in the test with UO-31 renal was -34.9% (active); in the test with TK-10 renal, 85.4%; in the test on ACHN renal, -96.1% (active); with CAKI-1 renal it was 0.744% (active); in the test with A498 renal, 79.7%; in the test with CCRF-CEM leukemia, -19.9% (active). In addition, the growth with MOLT-4 leukemia is -10.8% (active).

Take `Cc1cccc(Oc2ccc(Nc3ncnc4ccc(NC(=O)CN(C)C)cc34)cc2Cl)c1`: the growth with HCT-15 colon was -40.9% (active); in the test on HT29 colon, 3.23% (active); in the test on SNB-75 CNS, 66.4%; with SNB-19 CNS it was 59.9%; with PC-3 prostate, 40.7%; with SK-MEL-5 melanoma, 39.9%. Further, the growth was 102% in the test with UACC-62 melanoma; -78.1% (active) in the test with LOX IMVI melanoma; 48.1% with SK-MEL-28 melanoma; 84.2% in the test with SK-MEL-2 melanoma; 31.6% in the test on EKVX NSCLC; 36.7% in the test on SN12C renal. For the same molecule, the growth with UO-31 renal was 23.3%; with TK-10 renal, 36%; with CAKI-1 renal, 40.8%; with A498 renal it was 58.7%; with CCRF-CEM leukemia it was 47.7%; in the test on MOLT-4 leukemia, 25.9%.

Regarding `CCCCCCCCCCCCCCCC(=O)OC[C@@]1(O)C[C@@]23CC[C@@H]4C(C)(C)[C@H](O)CC[C@@]4(C)[C@@H]2CC[C@H]1C3`, the growth in the test with HCT-15 colon is 107%; in the test with HT29 colon, 104%; in the test with SNB-75 CNS, 99.6%; in the test with SNB-19 CNS, 96.7%; in the test with PC-3 prostate it was 100%; with SK-MEL-5 melanoma, 102%. Further, the growth in the test on UACC-62 melanoma is 100%; with LOX IMVI melanoma it was 103%; in the test with SK-MEL-28 melanoma, 110%; in the test with SK-MEL-2 melanoma, 104%; in the test with EKVX NSCLC, 100%; in the test on SN12C renal it was 96%. Besides, the growth is 92.4% in the test with UO-31 renal; 108% with ACHN renal; 94.2% in the test on CAKI-1 renal; 105% in the test with A498 renal; 100% in the test with CCRF-CEM leukemia; 101% in the test with MOLT-4 leukemia.

Regarding `COc1ccc(/C=C\c2nc3ccccc3s2)cc1OP(=O)(O)O`, the growth in the test with HCT-15 colon is 30%; with HT29 colon, 104%; in the test on SNB-75 CNS, -2.05% (active); in the test on SNB-19 CNS, 28.8%; with PC-3 prostate, 43.5%; in the test with SK-MEL-5 melanoma, 21.8%. Besides, the growth is 41.5% in the test on UACC-62 melanoma; 41.5% in the test with LOX IMVI melanoma; 67.4% in the test on SK-MEL-28 melanoma; 22.2% in the test with SK-MEL-2 melanoma; 76.8% with EKVX NSCLC; 55.4% with SN12C renal. Also, the growth in the test with UO-31 renal was 51.5%; in the test with TK-10 renal, 90.3%; with ACHN renal it was 56.9%; in the test with CAKI-1 renal, 38.5%; with CCRF-CEM leukemia it was 16.8%; in the test on MOLT-4 leukemia it was 26.3%.

For the molecule `COc1cnccc1-c1nc2ccc3[nH]ncc3c2c2c1CCCC2`, the growth with HCT-15 colon is 46.1%; in the test on HT29 colon, 51.8%; in the test on SNB-19 CNS, 85.3%; in the test on U251 CNS it was 83.9%; with PC-3 prostate, 68.2%; with SK-MEL-5 melanoma, 54.1%. Further, the growth with UACC-62 melanoma is 38.1%; in the test on LOX IMVI melanoma it was 31.7%; in the test with SK-MEL-28 melanoma, 58.6%; in the test with SK-MEL-2 melanoma, 81.2%; in the test on EKVX NSCLC, 18.2%; in the test with SN12C renal it was 62.4%. In addition, the growth was 29.4% in the test with UO-31 renal; 60.7% in the test on TK-10 renal; 37.6% with ACHN renal; 18% with CAKI-1 renal; 13.2% with A498 renal; 16.4% in the test with CCRF-CEM leukemia. Besides, the growth with MOLT-4 leukemia is 28.2%.

With `NC(=S)N/N=C/c1ccc(OC(=O)COc2cc(Cl)c(Cl)cc2Cl)cn1`, the growth with HCT-15 colon is 81%; in the test with HT29 colon, 70.7%; in the test on SNB-19 CNS it was 91.6%; with PC-3 prostate it was 59.8%; with SK-MEL-5 melanoma it was 21.8%; in the test with UACC-62 melanoma it was 39.7%. Moreover, the growth in the test with LOX IMVI melanoma was 25.1%; in the test on SK-MEL-28 melanoma it was 89%; in the test on SK-MEL-2 melanoma, 59.1%; with EKVX NSCLC it was 106%; with SN12C renal, 43.9%; with UO-31 renal, 22.1%. For the same molecule, the growth with TK-10 renal was 92.5%; in the test on ACHN renal, 18.4%; in the test with CAKI-1 renal it was 36.4%; in the test with CCRF-CEM leukemia it was 40.7%; with MOLT-4 leukemia, 31.3%.
